In all, about 310,000 compounds went through this assay and about 11,000 (3.5%) were called active. Another 4% or so got no clear call; they are omitted. Calls come from the whole dose curve; as a rule, active = well fitted inhibition curve with a large enough effect; inconclusive = small, poorly fitted or top-dose-only effect, or another doubt; inactive = no such curve, though single readings can be large or run the other way. Shown is part of a subset that was picked to be rich in actives.
Potency is the fitted concentration of half-maximal effect.

For this experiment, the target named is 4'-phosphopantetheinyl transferase ffp (Bacillus subtilis) (UniProt Q9F4F7). Nature of the experiment: qHTS Assay for Inhibitors of Bacillus subtilis Sfp phosphopantetheinyl transferase (PPTase).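 For largest response in the series, negative = inhibition: 0% = enzyme reaction without inhibitor and -100% = no enzyme wells.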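 Note: the enzyme is Sfp with the accession as filed and its product quenches rhodamine fluorescence.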 Particulars: Biochemical Sfp PPTase activity. Summed up: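 Compounds were incubated with enzyme (final 15 nM) for 15 min at room temperature before substrate addition started the reaction. Fluorescence at 525 nm excitation, 598 nm emission was recorded immediately and after 30 minutes.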
Take `CCOC(=O)C1(Cc2ccccc2C)CCCN(S(C)(=O)=O)C1` (stereo not drawn): the largest response in the series, negative = inhibition was -1.45% (inactive).
With `C=CCn1c(=S)[nH]c2nc3c(cc2c1=O)COC(C)(C)C3`, the largest response in the series, negative = inhibition was -7.89% (inactive).
For the molecule `O=P(O)(O)OC[C@H](O)CO`, the largest response in the series, negative = inhibition is 16.8% (inactive).
The same measure, in the same setting: with `CCNc1nc(-c2cc3ccccc3o2)cs1` the figure was -14.8% (inactive); with `COc1cccc(N(CC(=O)NC2CCCC2)C(=O)CCCC(=O)Nc2ccccn2)c1`, 7.32% (inactive); with `COC(=O)C1CCN(C(=O)c2ccc3oc(Cc4ccc(Cl)cc4)nc3c2)CC1`, 16.5% (inactive).
With `COc1ccc2cc1Oc1ccc(cc1)C[C@H]1c3cc(c(OC)cc3CCN1C)Oc1c(O)c(OC)cc3c1[C@H](C2)N(C)CC3`, the largest response in the series, negative = inhibition was 1.93% (inactive).
Turning to `COc1cc(Cl)c(C)cc1NC(=O)CSc1nnc(-c2ccco2)n1CC(C)C`, the Potency is 44.7 µM (active).
As for `COc1ccc(C(=O)NC2CC2)cc1OC1CCN(C/C=C/c2ccccc2)CC1`, the largest response in the series, negative = inhibition was 8.51% (inactive).
Still for that read-out and setting: under `CCOC(=O)C1=C(C)Nc2sc(C(=O)c3ccc(Br)cc3)c(N)c2C1c1ccc(C(=O)OC)cc1` (stereo not drawn) stands 15.8% (inactive).
Turning to `CCCCOC(=O)Cn1c(=N)n(CCN(CC)CC)c2ccccc21`, the largest response in the series, negative = inhibition was 8.57% (inactive).
Still for that read-out and setting: with `O=C(O)c1cccc(S(=O)(=O)Nc2ccc(O)cc2Sc2nc3ccccc3s2)c1` the figure was -29.2% (inactive).
For `C/C(CC1CC(C)(C)OC1=O)=N/Nc1nc(-c2ccccc2)cs1` (stereo not drawn), the Potency was 50.1 µM (active).
The same measure, in the same setting: under `O=c1c(O)c(Br)ccc2c(Br)c(O)c(O)c(O)c12` stands 44.7 µM (active).
For `CCCC(=O)N(CCN1CCOCC1)c1nc2ccc(OCC)cc2s1`, the largest response in the series, negative = inhibition is 4.61% (inactive).
Still for that read-out and setting: under `CCc1nonc1NC(=O)c1oc2ccc(Cl)cc2c1C` stands -4.03% (inactive); under `O=c1[nH]c(-c2ccccc2)c(-c2ccccc2)[nH]1`, 2.86% (inactive).
As for `COCCn1c(SCC(=O)N2CCCCCC2)nc2c(c1=O)SCC2`, the largest response in the series, negative = inhibition was 4.45% (inactive).
With `CC(=O)OCC1OC(C#CCCCc2ccccc2)C=CC1OC(C)=O` (stereo not drawn), the largest response in the series, negative = inhibition is 17.9% (inactive).
Consider `COC(=O)c1c(NC(=O)c2cccs2)sc2c1CCCC2`, for which the largest response in the series, negative = inhibition is 6.07% (inactive).
The same measure, in the same setting: under `O=c1oc2ccccc2c(CNc2ccccc2)c1[N+](=O)[O-]` stands 5.08% (inactive); under `COc1ccc(C(C)C)cc1S(=O)(=O)Nc1ncn[nH]1`, 16.1% (inactive).
For `COC(=O)C(C)Oc1ccc2c(c1)O/C(=C\c1cccc(Br)c1)C2=O` (stereo not drawn), the largest response in the series, negative = inhibition is -9.46% (inactive).
As to `CCOC(=O)c1c(S(=O)(=O)Nc2cccc(Cl)c2)c(C)n(C)c1C`, the largest response in the series, negative = inhibition is 17.3% (inactive).
On the same count and under the same terms, under `CCCCCCC(O)(CCN1CCCCC1)c1ccccc1` (stereo not drawn) stands 9.61% (inactive).
On the same count and under the same terms, with `CCN(CC)CCN1C(=O)C(=O)/C(=C(/O)c2ccccc2)C1c1ccccc1F` (stereo not drawn) the figure was 4.16% (inactive).
In the case of `COc1ccc(/C(C)=N\NC(=O)c2ccc(-c3ccccc3)cc2)c(F)c1`, the largest response in the series, negative = inhibition was 12.8% (inactive).
The same measure, in the same setting: under `C/C(=N\Nc1ncc(Cl)cc1Cl)c1ccc(S(=O)(=O)NCc2ccco2)cc1` stands -16.4% (inactive); under `COc1ccc(C(=O)CSc2nnc(COc3ccccc3)n2Cc2ccco2)cc1`, -23.6% (inactive).
Same read-out and setting: under `Cc1ccc(F)c(NC(=O)CCOc2ccccc2C)c1` stands -1.65% (inactive).
As to `O=S(=O)(c1ccccc1)N(Cc1cccc(F)c1)c1ccccc1`, the largest response in the series, negative = inhibition was 13.8% (inactive).
For `NNc1nnc(NN)c2ccccc12`, the Potency was 89.1 µM (active).
For the molecule `Cc1ccc(S(=O)(=O)Nc2nc3ccccc3nc2N2CCc3ccccc3C2)cc1`, the largest response in the series, negative = inhibition was 9.29% (inactive).
On the same count and under the same terms, under `C=CCCN(C(Cc1ccccc1)C(=O)OC)S(=O)(=O)c1cc(Br)ccc1Br` (stereo not drawn) stands 7.63% (inactive).
With `Cc1cnc(CNc2ncncc2-c2ccccc2Cl)cn1`, the Potency is 79.4 µM (active).
On to `CCN1CCc2c(C#N)c(NCc3ccccc3)nc(NCCO)c2C1`, for which the largest response in the series, negative = inhibition was -12.9% (inactive).
The same measure, in the same setting: under `COc1ccc2c(c1)O[C@@H](c1ccc3c(c1)OCO3)[C@H](OC(=O)NCCc1ccc(OC)c(OC)c1)C2=O` stands 6.18% (inactive); under `N#C/C(=C/c1ccc(-c2ccccc2[N+](=O)[O-])o1)C(=O)NCCN1CCCCC1`, -17.3% (inactive).
Consider `O=C1NC(=O)C(c2ccc(Cl)cc2)N1` (stereo not drawn), for which the largest response in the series, negative = inhibition was -0.697% (inactive).
On the same count and under the same terms, under `O=C(CN1C(=O)c2ccccc2S1(=O)=O)NC1CCCCC1` stands 15.6% (inactive).
On the same count and under the same terms, with `Cc1c(Cl)cccc1NC(=S)NCc1ccc2c(c1)OCO2` the figure was 0.527% (inactive).
On the same count and under the same terms, under `COCCCNC(=S)NC(=O)c1ccccc1` stands 8.58% (inactive); under `COc1ccc2c(c1)N(C)/C(=C1/SC(=S)N(NC(C)=O)C1=O)S2`, -12.7% (inactive).
`Cc1ccc(OCC(=O)Nc2ccccc2C(=O)NC2CC2)cc1C`: the largest response in the series, negative = inhibition was -9.75% (inactive).
`CC(=O)c1c(C)[nH]c(=S)c(C#N)c1-c1ccc(F)cc1`: the Potency was 44.7 µM (active).
On to `Cc1c(Cl)c([N+](=O)[O-])nn1CC(=O)NCCCN1CCOCC1`, for which the largest response in the series, negative = inhibition was 1.31% (inactive).
The same measure, in the same setting: under `Cc1ccccc1-c1nc(N(C)Cc2ccco2)c2ccccc2n1` stands -22.5% (inactive).
`Cn1c(=O)c2c(nc(NCc3ccccc3)n2CC(N)=O)n(C)c1=O`: the largest response in the series, negative = inhibition was 10.1% (inactive).
On the same count and under the same terms, with `CCOC(=O)c1sc2nc(CSc3ccccc3)[nH]c(=O)c2c1C` the figure was 1.58% (inactive).
On the same count and under the same terms, with `CN(C)CCNc1ccc(-c2n[nH]c(=O)c3ccccc23)cc1[N+](=O)[O-]` the figure was 16.7% (inactive); with `O=C(NC1Cc2ccccc2C1)c1cc(COc2cccc(C(F)(F)F)c2)on1`, 24% (inactive); with `CCC(C)(C)NC(=O)C(c1ccc(OC)cc1)N(C(=O)CCC(=O)Nc1cc(C)on1)c1ccc(OC)cc1OC` (stereo not drawn), 11.3% (inactive).
On to `N#C/C(=C/c1ccc(N2CCOCC2)o1)C(=O)N1CCOCC1`, for which the Potency was 56.2 µM (active).
For the molecule `O=C(c1ccccc1F)N1CCN(S(=O)(=O)c2ccc(Br)cc2)CC1`, the largest response in the series, negative = inhibition was 9.87% (inactive).
For the molecule `O=[N+]([O-])c1cc([N+](=O)[O-])c2cccnc2c1O`, the Potency was 39.8 µM (active).
In the case of `Cc1noc(NS(=O)(=O)c2ccc(NC(=O)c3oc4ccc(F)cc4c3C)cc2)c1C`, the largest response in the series, negative = inhibition was 14.6% (inactive).
As for `CCOC(=O)C1Sc2[nH]c(=O)sc2C(c2ccc(Cl)cc2)C1C(=O)OCC` (stereo not drawn), the Potency was 22.4 µM (active).
For the molecule `Cc1ccc(OCc2nnc(SC3CCc4ccccc4C3=O)n2C)cc1` (stereo not drawn), the Potency is 25.1 µM (active).
For the molecule `O=C(/C=C/c1ccc(Cl)cc1Cl)c1cccnc1`, the Potency was 31.6 µM (active).
For the molecule `CN(C)c1nc(=Nc2cccc(Cl)c2)ss1`, the Potency is 10 µM (active).
Consider `CNC(=S)NNC(=O)c1oc2nc(-c3ccccc3)cc(-c3ccco3)c2c1N`, for which the Potency is 12.6 µM (active).
For `COCCCNC(=O)C1CC(=O)N(CCc2ccccc2)C1` (stereo not drawn), the largest response in the series, negative = inhibition was 9.12% (inactive).
Regarding `Cc1ccccc1NC(=O)Cn1cc(C(=O)C2CC2)c2ccccc21`, the largest response in the series, negative = inhibition was 16.6% (inactive).
Turning to `COC(=O)C1=CN(c2ccc(F)c(F)c2)C=C(C(=O)OC)C1c1ccc([N+](=O)[O-])cc1`, the largest response in the series, negative = inhibition was -0.236% (inactive).
Take `Cc1ccccc1CN1C[C@@H]2C[C@@H](c3ccc4nsnc4c3)N3CCC[C@@]23C1=O`: the largest response in the series, negative = inhibition is 7.31% (inactive).
Regarding `COc1cc2ccccc2cc1C(=O)Nc1nc(C)c(C(C)=O)s1`, the largest response in the series, negative = inhibition was -2.33% (inactive).
The same measure, in the same setting: under `Cn1c(CNc2nc(-c3ccccc3)cs2)nnc1SCC(=O)c1ccccc1` stands 3.73% (inactive); under `O=C1CCC(=O)N(c2ccccc2)N1`, -3.33% (inactive).
As for `C=CCNC(=O)c1ccccc1SCc1c(C)noc1C`, the largest response in the series, negative = inhibition is -6.81% (inactive).
On to `COc1ccc(C(=O)c2c(C)c(CCC#N)n3ccccc23)c(OC)c1`, for which the largest response in the series, negative = inhibition is 0.761% (inactive).
For `O=C(O)[C@@H](S)[C@H](S)C(=O)O`, the Potency was 1.12 µM (active).
`Cc1ccccc1Nc1nc(-c2cccnc2)cs1`: the largest response in the series, negative = inhibition is -24.9% (inactive).
Same read-out and setting: with `COc1ccc(CCNC(=O)c2cnc(Cl)c(Cl)c2)cc1` the figure was 9% (inactive); with `COc1cccc(OCC(=O)NNC(=O)c2cnccn2)c1`, -17.6% (inactive).
On to `COc1ccccc1-n1c(=S)[nH]c2c(sc(=S)n2-c2ccc(C)cc2C)c1=O`, for which the Potency was 50.1 µM (active).
As for `CCc1nn(CCCC(=O)Nc2ccc(C)c(C)c2)c(=O)c2cc3occc3n12`, the largest response in the series, negative = inhibition is 5.57% (inactive).
The same measure, in the same setting: under `Cc1cccc(N2C(=O)CC(SC(N)=Nc3ccccc3)C2=O)c1` (stereo not drawn) stands 10.8% (inactive).
On to `CCOc1ccc(Nc2nc(Cc3nnc(SCC(=O)NC4CCCC4)n3C)cs2)cc1`, for which the Potency is 89.1 µM (active).
As for `Cc1ccccc1Cn1c(=O)[nH]c2ccccc21`, the largest response in the series, negative = inhibition was -2.4% (inactive).
Regarding `COc1ccc(-c2cc(C(=O)NC(Cc3c[nH]c4ccccc34)C(=O)O)c(C)o2)cc1OC` (stereo not drawn), the Potency is 35.5 µM (active).
As for `COc1cccc(OC)c1C(=O)NC(=S)NCc1ccco1`, the largest response in the series, negative = inhibition was -3.61% (inactive).
Same read-out and setting: under `CCn1c(=O)c(=O)[nH]c2c(=O)oc3ccc(S(=O)(=O)Nc4ccc(OC)cc4)cc3c21` stands 5.45% (inactive); under `NNC(=O)c1nnn(-c2nonc2N)c1CN1CCCC1`, 14.1% (inactive).
On the same count and under the same terms, under `CS(=O)(=O)n1nc(-c2ccco2)nc1N` stands 23.7% (inactive).
Same read-out and setting: with `Cc1ccc(C(=O)N2CCC(n3nccc3NC(=O)Nc3cccc(F)c3)CC2)cn1` the figure was 4.54% (inactive).
`COc1ccc(NC(=O)CC(NC(C)c2ccccc2)C(=O)O)cc1` (stereo not drawn): the largest response in the series, negative = inhibition is -9.65% (inactive).
The same measure, in the same setting: with `O=C(NCc1ccccc1)C(c1ccco1)N(C(=O)c1csnn1)c1ccccc1F` (stereo not drawn) the figure was 11.4% (inactive); with `O=C(Nc1cccc(C(F)(F)F)c1)c1cc(Br)cc(Br)c1O`, -10.2% (inactive).
For the molecule `O=C(Nc1nc2ccccc2s1)c1ccc2c(c1)OCO2`, the largest response in the series, negative = inhibition was 16.2% (inactive).
Still for that read-out and setting: under `CCCCC(C(=O)NC(C)(C)C)N(Cc1ccccc1)C(=O)c1snc(C(N)=O)c1N` (stereo not drawn) stands 3.56% (inactive); under `COc1ccc(-c2n[nH]c3c2CN(C(=O)c2ccc(F)cc2)CC3)cc1`, 5.79% (inactive).
For `Cc1c(Cl)cccc1NC(=O)NCCCN1CCCC1=O`, the largest response in the series, negative = inhibition was 4.97% (inactive).
With `Cc1cccc(C)c1NC(=O)CSc1nc2c([nH]1)c(=O)n(C)c(=O)n2C`, the largest response in the series, negative = inhibition is -3.14% (inactive).

The values are drawn from PubChem BioAssay AID1490 (National Center for Advancing Translational Sciences (NCATS), 2009).
